PubChem BioAssay AID1259349 (Broad Institute, 2017)
Hit rate of the full screen: of about 17,000 compounds, about 1,100 (6.5%) were called active. The sample holds actives, similar compounds and a random draw of the others, so the mix is not that of the screen.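 Rule for the calls: active = z-score of -3 or lower, meaning strong loss of probe binding signal; inactive = the rest.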

Molecular target: Insulin-degrading enzyme (Homo sapiens) (UniProt P14735)
Test: exo-site inhibitors of human IDE, primary screen, biochemical, fluorescence anisotropy, probe displacement (AID 1259349);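 note: His-tagged human IDE residues 42-1019 made in E. coli with 30 nM FL-6b probe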
Conditions: purified IDE, FL-6b probe fluorescence polarization; at 20 µM; stronger effect = lower value

Chain of Insulin-degrading enzyme (Homo sapiens) (P14735 42-1019 limits assumed): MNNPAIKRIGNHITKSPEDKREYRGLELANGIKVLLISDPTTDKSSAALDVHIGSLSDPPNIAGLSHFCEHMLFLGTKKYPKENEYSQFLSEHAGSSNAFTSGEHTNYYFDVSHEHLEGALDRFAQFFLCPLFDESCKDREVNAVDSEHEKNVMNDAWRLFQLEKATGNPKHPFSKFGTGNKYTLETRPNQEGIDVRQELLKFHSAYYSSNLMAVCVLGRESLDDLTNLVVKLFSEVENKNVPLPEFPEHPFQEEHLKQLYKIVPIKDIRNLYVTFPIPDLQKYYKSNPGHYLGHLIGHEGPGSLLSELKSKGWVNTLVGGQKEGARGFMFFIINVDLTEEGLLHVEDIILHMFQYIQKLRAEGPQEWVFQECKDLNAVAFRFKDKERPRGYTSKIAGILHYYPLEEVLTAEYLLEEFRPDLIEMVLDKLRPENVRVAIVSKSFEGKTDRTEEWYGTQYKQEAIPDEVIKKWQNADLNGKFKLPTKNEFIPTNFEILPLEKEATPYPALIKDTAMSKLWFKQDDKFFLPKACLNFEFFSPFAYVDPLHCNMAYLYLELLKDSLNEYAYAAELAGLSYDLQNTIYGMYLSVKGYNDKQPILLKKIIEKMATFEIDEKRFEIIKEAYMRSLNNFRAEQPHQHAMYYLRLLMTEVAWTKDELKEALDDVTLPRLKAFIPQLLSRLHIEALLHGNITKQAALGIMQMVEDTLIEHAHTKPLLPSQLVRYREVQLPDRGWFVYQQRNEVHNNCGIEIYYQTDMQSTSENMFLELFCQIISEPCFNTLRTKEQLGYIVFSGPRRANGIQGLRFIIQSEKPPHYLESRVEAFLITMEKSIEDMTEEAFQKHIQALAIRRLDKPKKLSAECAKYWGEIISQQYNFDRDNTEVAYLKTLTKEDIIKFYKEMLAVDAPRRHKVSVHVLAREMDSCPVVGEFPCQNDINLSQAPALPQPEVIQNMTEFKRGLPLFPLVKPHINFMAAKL

Structure (SMILES)	z-score
COc1ccc(NC(=O)N2CC(=O)N3[C@H](CO)[C@@H](c4ccc(-c5ccc(C)cc5)cc4)[C@H]3C2)cc1	-0.113 (inactive)
COc1cccc(-c2ccc([C@@H]3[C@@H](CO)N4C(=O)CN(C(=O)C5CCCCC5)C[C@H]34)cc2)c1	-3.69 (active)
CO[C@@H]1CC[C@@H]2CCOc3ccc(C#N)cc3C(=O)N(C)[C@H](C)C(=O)N(C)C[C@@H]1O2	2.26 (inactive)
Cc1ccc(S(=O)(=O)Nc2ccc3c(c2)C(=O)N([C@H](C)CO)C[C@@H](C)[C@H](CN(C)S(=O)(=O)c2cccs2)OCCCC[C@@H](C)O3)cc1	-0.652 (inactive)
CCN(C[C@H]1[C@H](c2ccc(-c3ccccc3)cc2)[C@H](CO)N1CC1CC1)C(C)=O	2.55 (inactive)
N#C[C@H]1[C@@H](c2ccc(-c3ccccc3F)cc2)[C@H](CO)N1C(=O)c1ccccn1	-3.67 (active)
O=C(c1ccncc1)N1CC(=O)N2[C@H](CO)[C@H](c3ccc(-c4ccccc4F)cc3)[C@@H]2C1	0.944 (inactive)
O=C1C[C@@H](c2ccccc2)C(=O)N[C@H](c2ccc(F)cc2)C/C=C\CCN1	1 (inactive)
CN(C)C(=O)c1cccc(-c2ccc([C@H]3[C@H](CO)N4C(=O)CN(C(=O)C5CCCCC5)C[C@@H]34)cc2)c1	1.54 (inactive)
Cc1cccc(-c2ccc([C@@H]3[C@H](CO)N4CCCCN(C(=O)c5ccc6c(c5)OCO6)C[C@@H]34)cc2)c1	-4.42 (active)
CC(C)C#Cc1ccc([C@H]2[C@H](CO)N3CCCCN(C(=O)NC(C)C)C[C@@H]23)cc1	0.103 (inactive)
O=C1CCCCn2nncc2COC[C@@H](Cc2ccccc2)N1	0.104 (inactive)
CCCC#Cc1ccc([C@H]2[C@H]3CN(C(=O)c4cccnc4)CC(=O)N3[C@H]2CO)cc1	0.452 (inactive)
N#C[C@@H]1[C@H](c2ccccc2-c2ccccc2F)[C@@H](CO)N1C(=O)C1CCOCC1	3.52 (inactive)
Cc1ccccc1-c1ccc([C@H]2[C@@H](CO)N3C(=O)CN(C(=O)c4ccncc4)C[C@@H]23)cc1	-3.52 (active)
COc1ccc(-c2ccc3c(c2)[C@@H]2[C@@H](CCN2C(=O)c2cccc(F)c2)[C@H](CO)N3)cc1	1.25 (inactive)
COc1ccc(-c2ccc([C@@H]3[C@@H](C#N)N(C(=O)C4CCC4)[C@@H]3CO)cc2)cc1	4.33 (inactive)
CS(=O)(=O)N1CCCCN2[C@@H](CO)[C@@H](c3ccc(Br)cc3)[C@@H]2C1	-1.86 (inactive)
O=C(C[C@@H]1CC[C@H]2NC[C@H](O)COC[C@@H]2O1)NCCN1CCCCC1	0.878 (inactive)
Cc1ccccc1-c1ccc([C@H]2[C@@H](CO)N3C(=O)CN(C(=O)c4cccnc4)C[C@@H]23)cc1	-8.42 (active)
COCC#Cc1ccc([C@@H]2[C@H]3CN(C(=O)C4CCOCC4)CC(=O)N3[C@H]2CO)cc1	2.55 (inactive)

Structure (SMILES)	z-score
C[C@H]1CN([C@@H](C)CO)C(=O)CCCn2nncc2CO[C@H]1CN(C)S(=O)(=O)c1ccccc1C#N	-0.585 (inactive)
COc1ccccc1-c1ccc([C@@H]2[C@@H](CO)N3CCCCN(S(=O)(=O)c4cn(C)cn4)C[C@H]23)cc1	-2.23 (inactive)
CC(C)CC#Cc1ccc([C@H]2[C@H]3CN(C(=O)CN4CCOCC4)CC(=O)N3[C@H]2CO)cc1	4.32 (inactive)
N#Cc1ccc(-c2ccc([C@H]3[C@H](CO)N4C(=O)CN(C(=O)Cc5ccccc5)C[C@@H]34)cc2)cc1	1.44 (inactive)
OC[C@H]1[C@@H](c2ccc(-c3ccccc3F)cc2)[C@@H]2CN(Cc3ccncc3)CCCCN12	-0.42 (inactive)
C[C@@H](O)C#Cc1ccc([C@H]2[C@H](CO)N3CCCCN(C(=O)c4ccc5c(c4)OCO5)C[C@@H]23)cc1	-0.442 (inactive)
OC[C@@H]1[C@@H](c2ccc(C#CC3(O)CCCC3)cc2)[C@@H]2CN(Cc3cncnc3)CCCCN12	0.144 (inactive)
N#C[C@H]1[C@@H](c2ccccc2-c2ccccc2F)[C@@H](CO)N1C(=O)C1CCC1	-0.535 (inactive)
CO[C@H](CN(C)C(=O)c1cnccn1)[C@@H](C)CN([C@@H](C)CO)S(=O)(=O)c1ccccc1	1.89 (inactive)
COc1cccc(-c2ccc([C@H]3[C@H]4CN(C(=O)NC(C)C)CC(=O)N4[C@H]3CO)cc2)c1	-10.1 (active)
COc1ccccc1C#Cc1ccc([C@H]2[C@H](CO)N3CCCCN(C(=O)C4CCC4)C[C@@H]23)cc1	-12.3 (active)
OC[C@@H]1[C@H](c2ccc(Br)cc2)[C@@H]2CN(Cc3ccccn3)CCCCN12	0.871 (inactive)
CN(C)C(=O)c1ccc(-c2ccc([C@@H]3[C@H](C#N)N(C(=O)C4CC4)[C@H]3CO)cc2)cc1	-0.273 (inactive)
O=C(C1CCOCC1)N1CC(=O)N2[C@H](CO)[C@H](c3ccc(C#Cc4cccc(F)c4)cc3)[C@H]2C1	-19.3 (active)
O=C(c1cccc(F)c1)N1CCCCN2[C@H](CO)[C@H](c3ccc(-c4ccncc4)cc3)[C@H]2C1	0.501 (inactive)
CN(C)CC#Cc1ccc([C@H]2[C@H]3CN(S(=O)(=O)c4ccccc4F)CCCCN3[C@H]2CO)cc1	1.11 (inactive)
CCCC#Cc1ccc([C@H]2[C@@H](CO)N3C(=O)CN(C(=O)c4ccncc4)C[C@@H]23)cc1	3.16 (inactive)
O=C(c1cccc(F)c1)N1CCCCN2[C@H](CO)[C@H](c3ccc(C#CC4(O)CCCC4)cc3)[C@H]2C1	0.958 (inactive)
COCC#Cc1ccc([C@@H]2[C@@H](CO)N3C(=O)CN(C(=O)C4CCOCC4)C[C@@H]23)cc1	0.89 (inactive)
COc1ccc(C#Cc2ccc([C@@H]3[C@@H](CO)N4C(=O)CN(C(=O)c5ccc(F)cc5)C[C@@H]34)cc2)cc1	0.452 (inactive)
